Source: PubChem
This is a sample that favours compounds with a hit; in the whole collection about 1.1% have one here.
Giardia FBPA inh-1: Giardia lamblia aldolase inhibition; Potency, µM (titrated, usually from 59.6 µM), inactives show at the highest dose activity, negative = inhibition, most hits filed as inhibitors; purified Giardia FBPA; AID 2451; A8B2U2; 290,000 tested, 0.71% active; also: % is scaled to controls: 0 for no effect and ±100 for the full control effect; nearly all actives have a fitted effect of over 55% in size
Target sequence (A8B2U2 whole entry, looked up): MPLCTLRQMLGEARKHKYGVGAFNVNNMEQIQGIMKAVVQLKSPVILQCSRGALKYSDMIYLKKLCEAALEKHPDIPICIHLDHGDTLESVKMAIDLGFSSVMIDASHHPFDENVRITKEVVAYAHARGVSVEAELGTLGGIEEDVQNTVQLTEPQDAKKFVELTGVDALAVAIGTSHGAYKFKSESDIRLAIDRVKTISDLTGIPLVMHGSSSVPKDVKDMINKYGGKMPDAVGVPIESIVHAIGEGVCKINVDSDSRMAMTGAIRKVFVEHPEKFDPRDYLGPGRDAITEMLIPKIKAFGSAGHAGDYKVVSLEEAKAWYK
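40 nM FBPA preincubated 10 min at RT with compound (up to 57.5 uM final), then substrate plus GAPDH/TPI/NAD/arsenate coupling and diaphorase/resazurin added. Fluorescence read after 20 min at RT, 525/598 nm.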
AmpC detergent: blocks E. coli AmpC beta-lactamase in detergent assay; AID 485294; 370,000 tested, 0.041% active; Potency, µM (doses to about 114 µM), without a hit: at the top dose activity change, negative = inhibition, actives largely listed as inhibitors; P00811; AmpC hydrolysis of nitrocefin, absorbance 480 nm, 0.01% Triton;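 also: 0% = no-compound wells and -100% = no-enzyme wells; nearly all actives have a fitted effect of over 25% in size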
Target sequence (P00811 whole entry, looked up): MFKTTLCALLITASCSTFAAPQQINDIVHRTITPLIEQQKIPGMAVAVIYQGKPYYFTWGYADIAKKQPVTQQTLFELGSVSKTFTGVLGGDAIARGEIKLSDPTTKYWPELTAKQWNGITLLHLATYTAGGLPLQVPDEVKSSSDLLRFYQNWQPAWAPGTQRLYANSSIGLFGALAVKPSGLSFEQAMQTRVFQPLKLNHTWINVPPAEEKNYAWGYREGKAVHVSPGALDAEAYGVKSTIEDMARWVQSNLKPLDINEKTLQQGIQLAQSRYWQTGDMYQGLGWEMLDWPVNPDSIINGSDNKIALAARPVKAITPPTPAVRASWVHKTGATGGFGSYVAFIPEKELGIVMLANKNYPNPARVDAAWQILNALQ
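20 mM phosphate pH 7.0 + 0.01% (detergent screen) or 0.0001% Triton X-100; 5.3 nM AmpC reagent; cpd preinc 15 min RT; nitrocefin (800 uM stock) to start; A480 q20 s × 4 min; Activity was normalised to no-enzyme and no-compound control wells.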
AmpC no deterg: inhibitors of E. coli AmpC beta-lactamase without detergent | P00811 | 330,000 tested, 0.52% active | AmpC nitrocefin hydrolysis, absorbance 480 nm, 0.0001% Triton | Potency, µM (highest dose often 57.1 µM), for inactives: top-dose activity change, negative = inhibition, hits mostly inhibitors;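 also: plate controls were no compound for no effect and no enzyme for full effect; nearly all actives have a fitted effect of over 20% in size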
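20 mM phosphate pH 7.0 + 0.01% (detergent screen) or 0.0001% Triton X-100; 5.3 nM AmpC reagent; cpd preinc 15 min RT; nitrocefin (800 uM stock) to start; A480 q20 s × 4 min; Activity was normalised to no-enzyme and no-compound control wells.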
SARS PLP yeast: blocks SARS-CoV papain-like protease in a yeast assay | Potency, µM (top dose mostly 32.9 µM), inactives show top-dose activity, positive = growth rescue, hits mostly activators | 330,000 tested, 0.19% active | S. cerevisiae expressing SARS-CoV PLpro, growth rescue | AID 485353; calls by dose curve; also: 0% is about no effect; nearly all actives have a fitted effect of over 55% in size
Giardia growth: Giardia lamblia growth inhibition | shares compounds with Giardia FBPA inh-1 | Giardia lamblia trophozoite growth inhibition | Potency, µM (doses to about 57.5 µM), for the others: at the top dose activity change, negative = inhibition, hits mostly inhibitors | 1,500 tested, 5% active;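 also: trophozoites exposed to compound for 48 h at 37 °C; % is scaled to controls: 0 for no effect and ±100 for the full control effect; nearly all actives have a fitted effect of over 70% in size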
Mammalian tox: toxic to mammalian cells in Giardia aldolase counter-screen; shares compounds with Giardia FBPA inh-1; mammalian cell viability counter-screen, qHTS; Potency, µM (series often up to 57.5 µM), for the others: top-dose viability change, negative = toxicity, actives largely listed as inhibitors; 1,500 tested, 4% active; AID 2786;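 also: Chinese hamster ovary cells used as mammalian cytotoxicity surrogate; viability measured as cellular ATP by luminescence; compound exposure lasted 48 h before reading; % is scaled to controls: 0 for no effect and ±100 for the full control effect; nearly all actives have a fitted effect of over 60% in size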
Giardia FBPA inh-2: confirmation of Giardia fructose-bisphosphate aldolase inhibitors; shares compounds with Giardia FBPA inh-1; purified Giardia aldolase enzyme activity, qHTS; Potency, µM (series often up to 57.5 µM), inactives show at the highest dose activity change, negative = inhibition, usual class: inhibitors; 1,500 tested, 5% active; also: % is scaled to controls: 0 for no effect and ±100 for the full control effect; nearly all actives have a fitted effect of over 45% in size
Rabbit aldolase: rabbit FBP aldolase inhibition by Giardia aldolase hits. shares compounds with Giardia FBPA inh-1. Rabbit muscle FBPA enzyme inhibition, selectivity counter-screen. Potency, µM (highest dose often 57.5 µM), inactives show top-dose activity, negative = inhibition, usual class: inhibitors. 1,500 tested, 4% active. AID 2794; also: % is scaled to controls: 0 for no effect and ±100 for the full control effect; nearly all actives have a fitted effect of over 60% in size
GAPDH counter: GAPDH inhibition flagged for Giardia aldolase hits | shares compounds with Giardia FBPA inh-1 | GAPDH coupling enzyme counterscreen, biochemical, qHTS | Potency, µM (doses to about 57.5 µM), for inactives: at the top dose activity change, negative = inhibition, actives largely listed as inhibitors | 1,500 tested, 6% active | AID 2795; also: % is scaled to controls: 0 for no effect and ±100 for the full control effect; nearly all actives have a fitted effect of over 55% in size
Active calls of the source: *; ? = inconclusive; · = no result given; ! = not active in a repeat; [ ] = another dose, or the depositor's remark. Unless noted, calls follow the shape of the dose curve; as a rule, active = well fitted curve in the direction sought with a large enough effect; inconclusive = small, poorly fitted or top-dose-only effect, or another doubt; inactive = no such curve, though single readings can be large; an effect the other way counts as inactive or inconclusive. Potency is read from the fitted curve at half-maximal effect.

SMILES	Giardia FBPA inh-1	AmpC detergent	AmpC no deterg	SARS PLP yeast	Giardia growth	Mammalian tox	Giardia FBPA inh-2	Rabbit aldolase	GAPDH counter
CNC(=S)NNC(=O)COc1ccccc1C	-10.7%	?	-13.3%	-8.2%	·	·	·	·	·
CCCCn1cnc2c(=S)nc(N)[nH]c21	7.06µM*	3.0%	-6.3%	1.6%	-3.6%[38.3 µM]	-10.9%	-9.3%	-14.0%	-6.7%
CSc1ccc(-c2sc(Nc3ccccc3)n[n+]2-c2ccccc2)cc1	25.1µM*	-17.7%	-45.6%	-2.2%	-28.3%	-24.2%	-0.6%	8.8%	1.7%
CN(CCOc1ccccc1)CC(=O)Nc1ccc(Cl)c(S(=O)(=O)N(C)C)c1	15.8µM*	?	46.0%	2.0%	-16.2%[10.4 µM]	-1.8%	-4.9%	-1.1%	8.9%
O=C1/C(=C/c2ccco2)SC(=S)N1c1cccnc1	8.89µM*	-4.1%	-35.9%	-0.3%	?	-5.1%	-14.4%	-0.7%	-3.3%
COc1ccc(Cc2n[nH]c(=S)n2N)cc1OC	12.6µM*	-1.6%	-25.7%	0.4%	-6.3%	-1.4%	-3.7%	5.8%	3.5%
CC(=O)Nc1ccc(NC(=O)C/C(C)=N/NC(N)=S)cc1	15.8µM*	-9.6%	-25.0%	11.2µM*	-14.1%	9.3%	-1.6%	6.9%	4.4%
O=C1CCCC2=C1C(c1ccccc1)C1C(=O)c3ccccc3C1=N2 (configuration not stated)	-12.2%	1.3%	-45.2%	29.5%	·	·	·	·	·
CC(C)NC(=O)c1sc2ncccc2c1-n1cccc1	·	5.9%	·	·	·	·	·	·	·
O=C(NC(=S)Nc1ccccc1[N+](=O)[O-])c1ccco1	15.8µM*	?	-13.7%	-0.3%	35.5µM*	0.5%	-2.5%	-7.0%	3.2%
O=C(Nc1nc2n(n1)C(c1ccc(F)cc1)C=C(c1ccc(Cl)cc1)N2)c1ccc([N+](=O)[O-])cc1 (configuration not stated)	·	-3.7%	·	·	·	·	·	·	·
CCc1oc(C(=O)OC)cc1CSC(=N)N	17.7µM*	11.3%	-21.1%	-0.6%	-17.4%[10.4 µM]	-8.7%	-0.7%	6.2%	10.1%
COc1cc(NC(=O)CN(C)CCOc2ccccc2)c(C)cc1[N+](=O)[O-]	2.6%	-3.5%	114.9%	1.4%	·	·	·	·	·
S=C(Nc1ccccc1)c1ccccn1	3.15µM*!	-4.4%	-25.5%	-0.3%	-13.6%[38.3 µM]	20µM*	-8.4%	-8.2%	-10.2%
Cc1cccc(CC(=O)Nc2cc(C)c3c(=O)oc4ccccc4c3n2)c1	0.8%	?	-14.2%	2.2%	·	·	·	·	·
N#Cc1c(N)sc(=S)c2c1CCCC2	17.7µM*	0.0%	-45.4%	6.6%	?	2.2%	-16.1%	-14.7%	-19.1%
Cc1snc2sc(C(=O)c3ccc(F)cc3)c(N)c12	6.29µM*	-4.6%	-24.1%	0.7%	3.2%[38.3 µM]	-23.9%	39.8µM*	?	?
CCCCC1=CC2=C(c3ccco3)C(=O)C(C)(OC(=O)c3cccs3)C(=O)C2=CO1 (configuration not stated)	-4.2%	·	·	·	·	·	·	·	·
CC(=O)Nc1cccc(/C(C)=N/NC(N)=S)c1	17.7µM*	-8.1%	-11.5%	0.7%	13.7%	-19.7%	6.6%	3.2%	6.7%
CCOC1C(=O)NC(=O)N1Cc1ccccc1 (configuration not stated)	28.2µM*	-10.8%	-9.6%	0.9%	11.5%	-7.0%	12.7%	10.2%	4.7%
CC(=O)c1ccc2c(c1)C1C(Cl)C(Sc3ccccc3[N+](=O)[O-])CC1C(C(=O)O)N2 (configuration not stated)	-2.7%	?	-45.8%	-5.5%	·	·	·	·	·
COC(=O)NC(c1ccccc1)C1(C(=O)OC)C(=O)Cc2ccccc21 (configuration not stated)	-8.7%	·	·	·	·	·	·	·	·
COC(=O)c1cnc(NNS(=O)(=O)c2ccc(Cl)cc2)nc1C(F)(F)F	15.8µM*	-2.7%	-10.2%	-1.0%	-2.9%	-7.0%	-5.9%	1.7%	4.2%
OCCN(CCO)c1ccc2ccccc2c1	15.8µM*	?	-19.6%	5.4%	-16.7%[10.4 µM]	-17.7%	3.98µM*	?	-25.8%
COC(=O)C1=C(C)OC(N)=C(C#N)C1c1cccnc1 (configuration not stated)	?	-2.2%	-2.1%	2.4%	·	·	·	·	·
SMILES	Giardia FBPA inh-1	AmpC detergent	AmpC no deterg	SARS PLP yeast	Giardia growth	Mammalian tox	Giardia FBPA inh-2	Rabbit aldolase	GAPDH counter
CCOC(=O)c1c(O)c(O)c(C(=O)OCC)n1-c1ccccc1	19.9µM*	2.9%	-23.8%	1.9%	19.1%	-6.5%	-16.2%	-27.5%	-17.8%
O=C1c2cccc(O)c2C(=O)c2c(O)cccc21	-18.4%	-6.0%	-19.2%	-32.5%	·	·	·	·	·
CC(=O)OCc1nc2sc(C)c(C)c2c(=O)[nH]1	-15.4%	-3.5%	-21.7%	-19.7%	·	·	·	·	·
COc1ccc(C)cc1Nc1n[n+](-c2ccccc2)c(-c2ccc(NC(C)=O)cc2)s1	22.4µM*	?	5.6%	1.6%	?	1.1%	3.7%	-4.7%	11.5%
CCCc1cc(=O)n2[nH]c(NC(=O)c3ccco3)nc2n1	15.8µM*	-0.1%	-13.7%	-3.8%	?	13.3%	-7.7%	-3.7%	-5.2%
CC(=O)Nc1ccc(-c2sc(Nc3cccc4ccccc34)n[n+]2-c2ccccc2)cc1	15.8µM*	-12.9%	1.0%	2.6%	31.6%	6.1%	7.3%	3.3%	12.7%
CCOc1ccc(N=Nc2c(C)[nH]n(-c3ccccc3)c2=O)cc1	7.94µM*	-17.0%	-37.0%	3.6%	-4.8%	0.7%	1.2%	3.7%	7.9%
Nn1c(Cc2ccccc2F)n[nH]c1=S	14.1µM*	6.3%	-10.8%	3.0%	-19.2%	-3.1%	-3.8%	8.9%	-0.3%
Cn1c(N)c(N2CCCCC2)c(=O)n(CC(=O)Nc2cccc(C#N)c2)c1=O	·	·	-16.1%	15.1%	·	·	·	·	·
COc1ccc(C2=NC(c3ccc(Cl)cc3)C(c3ccc(Cl)cc3)N2C(=O)N2CCNC(=O)C2)c(OC(C)C)c1 (configuration not stated)	-5.7%	·	·	·	·	·	·	·	·
NCCCC[C@H](NC(=O)[C@H](Cc1c[nH]c2ccccc12)NC(=O)[C@H](CC(=O)O)NC(=O)[C@H](Cc1cnc[nH]1)NC(=O)[C@H](CO)NC(=O)[C@H](Cc1c[nH]c2ccccc12)NC(=O)[C@H](Cc1cnc[nH]1)NC(=O)[C@@H]1CCC(=O)N1)C(=O)N1CCC[C@H]1C(=O)NCC(N)=O	-8.6%	·	·	·	·	·	·	·	·
Cc1ccc(Cl)cc1NS(=O)(=O)c1cn(C)nc1C	·	-1.2%	-21.2%	5.2%	·	·	·	·	·
COC(=O)c1c(Oc2ccc(C(C)=O)cc2)nnc(-c2ccccc2)c1-c1ccccc1	·	-3.1%	·	·	·	·	·	·	·
